In PubChem BioAssay (NCATS) one finds activity, negative = cell killing and Potency data, which are given here for 28 molecules.

The nature of experiment [1]: Drug repurposing screens with cells derived from glioblastoma tumor samples (AID 1345199). Further: nearly all actives have a fitted effect of over 40% in size. The conditions noted are these: GBM patient neurospheres viability, ATP luminescence, 48 h. Put shortly: (§1)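 Four patient lines of CD133+ GBM neurospheres were screened at several concentrations; hits were retested in those lines plus three slower-growing GBM lines, using 48-hour treatment and ATP-based viability.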

The subject of experiment [2] is astro (control astrocytes). The description is as above. The conditions noted are these: viability, ATP luminescence, 48 h; series mostly up to 45.9 µM. The method, boiled down:
as §1

Setting [3] is: at 45.9 µM (top of the series), tumour line B.
[4] abbreviates: at 45.9 µM (top of the series), tumour line D.
Setting [5] is: at 46.1 µM (top of the series), tumour line C.
Setting [6] is: at 20 µM (top of the series), tumour line C.
The mark [7] stands for this setting: at 21.2 µM (top of the series), tumour line B.
[8] abbreviates: at 21.2 µM (top of the series), tumour line D.

Records with an inconclusive call do not appear. Unmarked numbers belong to inactive results. The source made the active and inactive calls. The call rests on the fitted dose curve; in most records, active means well fitted inhibition curve with a large enough effect; inconclusive means small, poorly fitted or top-dose-only effect; inactive means flat fitted curve, though single readings scatter.
On the % scale 0 is the no-effect control and ±100 the full control effect; potency means the concentration at half of the fitted maximal effect.

Take `Cc1cc(CC(=O)O)c(C)n1-c1ccc(Cl)cc1`: the activity, negative = cell killing in experiment [1] (setting [3]) is -14.5%; in experiment [1] (setting [4]) it was 3.83%. The Potency in experiment [1] (tumour line A) is 25.1 µM (active). In experiment [2], the Potency result was “inactive”.
As for `Cc1c[nH]c2ccccc12`, the activity, negative = cell killing in experiment [1] (setting [3]) was -3.32%; in experiment [1] (setting [4]), -13.8%; in experiment [1] (setting [5]), -16.3%. In addition, the Potency result in experiment [2] is “inactive”.
For `c1ccc(CC2=NCCN2)cc1`, the activity, negative = cell killing in experiment [1] (setting [6]) is -9.44%; in experiment [1] (setting [7]), -1.18%; in experiment [1] (setting [8]) it was -24.9%. Besides, the Potency entry in experiment [2] was “inactive”.
Turning to `CCC1Nc2cc(Cl)c(S(N)(=O)=O)cc2S(=O)(=O)N1` (configuration not stated), the figures for the activity, negative = cell killing in experiment [1] (setting [3]), in experiment [1] (setting [4]) and in experiment [1] (setting [5]) were -19.7%, 9.79% and -1.53%, respectively. The Potency result in experiment [2] is “inactive”.
Take `O=C(NC1CCN(CCc2c[nH]c3ccccc23)CC1)c1ccccc1`: in experiment [1] (setting [4]), the activity, negative = cell killing is -28%. In addition, the Potency is 11.2 µM (active) in experiment [1] (tumour line A) and 20.6 µM (active) in experiment [1] (tumour line C). Further, in experiment [2], the Potency entry is “inactive”.
As to `CC(=O)Nc1ncc([N+](=O)[O-])s1`, the activity, negative = cell killing in experiment [1] (setting [3]) was -7.38%; in experiment [1] (setting [4]), -8.31%; in experiment [1] (setting [5]), -21.7%. In addition, the Potency result in experiment [2] was “inactive”.
Consider `CC(=O)O[C@]1(C(C)=O)CC[C@H]2[C@@H]3C=C(C)C4=CC(=O)CC[C@]4(C)[C@H]3CC[C@@]21C`, for which the values for the activity, negative = cell killing in experiment [1] (setting [6]), in experiment [1] (setting [7]) and in experiment [1] (setting [8]) were -0.988%, -20.3% and 13.6%, respectively. Also, the Potency result in experiment [2] is “inactive”.
As for `CC(C)[N+](C)(C)CC(O)COc1cccc2ccccc12` (configuration not stated), the activity, negative = cell killing was -19.8% in experiment [1] (setting [3]), -17.5% in experiment [1] (setting [4]) and -27.6% in experiment [1] (setting [5]). Further, in experiment [2], the Potency result is “inactive”.
Regarding `O=C1C(=O)c2ccccc2C(O)=C1C1CCC(c2ccc(Cl)cc2)CC1` (configuration not stated), the activity, negative = cell killing in experiment [1] (setting [6]) was -16.4%. Besides, the Potency in experiment [1] (tumour line A) was 14.1 µM (active); in experiment [1] (tumour line D), 8.91 µM (active); in experiment [2] it was 12.6 µM (active).
Regarding `CC(C)(C)NC[C@H](O)COc1nsnc1N1CCOCC1`, the activity, negative = cell killing in experiment [1] (setting [3]) is -9.83%; in experiment [1] (setting [4]), -20.5%; in experiment [1] (setting [5]), -12.6%. For the same molecule, the Potency entry in experiment [2] is “inactive”.
The matching figures for `O=[N+]([O-])c1cccc(S(=O)(=O)NCCNS(=O)(=O)c2cccc([N+](=O)[O-])c2)c1`: -14.3%, -9.35%, -36.6% and “inactive”.
The matching figures for `O=C(O)C1(C(=O)O)CCC1.[NH2-].[NH2-].[Pt+2]`: -20.6%, -8.04%, -13.1% and “inactive”.
Take `NC(=O)C1(N2CCCCC2)CCN(CCCC(=O)c2ccc(F)cc2)CC1`: the activity, negative = cell killing in experiment [1] (setting [3]) was -7.35%; in experiment [1] (setting [4]), -28%. In addition, in experiment [1] (tumour line A), the Potency is 10 µM (active). Moreover, in experiment [2], the Potency entry is “inactive”.
On to `CCNC(=O)/C=C/c1cccc(Br)c1`, for which the activity, negative = cell killing in experiment [1] (setting [3]) was -10.7%; in experiment [1] (setting [4]), -16%; in experiment [1] (setting [5]), -17.6%. Further, the Potency result in experiment [2] was “inactive”.
The matching figures for `O=[N+]([O-])c1ccc(/C=N\O)o1`: -7.45%, -31.7%, 1.04% and “inactive”.
As for `COc1ccc(S(=O)(=O)N2c3ccc(Cl)cc3[C@@](O)(c3ccccc3Cl)[C@H]2C(=O)N2CCC[C@@H]2C(N)=O)cc1OC`, the activity, negative = cell killing in experiment [1] (setting [3]) was -16.9%; in experiment [1] (setting [4]), -6.65%; in experiment [1] (setting [5]) it was -27%. Also, the Potency result in experiment [2] is “inactive”.
Turning to `CCOC(=O)Nc1ccc2c(c1)N(C(=O)CCN1CCOCC1)c1ccccc1S2`, the results for the activity, negative = cell killing in experiment [1] (setting [6]), in experiment [1] (setting [7]) and in experiment [1] (setting [8]) were -16.1%, -11.1% and -19.6%, respectively. Besides, the Potency result in experiment [2] was “inactive”.
As to `O=C(Oc1cccc2cccnc12)c1ccccc1`, the figures for the activity, negative = cell killing in experiment [1] (setting [3]), in experiment [1] (setting [4]) and in experiment [1] (setting [5]) were -24.1%, -26.2% and -9.14%, respectively. In experiment [2], the Potency result is “inactive”.
Consider `OC[C@H]1O[C@@H](Oc2ccc(O)cc2)[C@H](O)[C@@H](O)[C@@H]1O`, for which the activity, negative = cell killing in experiment [1] (setting [3]) was 0.949%; in experiment [1] (setting [4]), 7.3%; in experiment [1] (setting [5]), -9.99%. Further, the Potency entry in experiment [2] was “inactive”.
The matching figures for `COP(=O)(OC)OC(c1ccc(Cl)cc1)P(=O)(OC)OC` (configuration not stated): -15.7%, -14.1%, -24.8% and “inactive”.
In the case of `CCCCCN=C(N)N/N=C/c1c[nH]c2ccc(OC)cc12`, the results for the activity, negative = cell killing in experiment [1] (setting [3]), in experiment [1] (setting [4]) and in experiment [1] (setting [5]) were -10.3%, 8.03% and 9.98%, respectively. The Potency entry in experiment [2] was “inactive”.
As for `CN(C)CCOC(=O)C(c1ccccc1)C1(O)CCCC1` (configuration not stated), the activity, negative = cell killing in experiment [1] (setting [3]) was -2.94%; in experiment [1] (setting [4]), -18.8%; in experiment [1] (setting [5]) it was -22.9%. Further, the Potency result in experiment [2] is “inactive”.
For `CCOC(=O)[C@H](CCc1ccccc1)N[C@@H](C)C(=O)N1[C@H](C(=O)O)C[C@@H]2CCC[C@@H]21` the same measures were -17.1%, 6.01%, -13.2% and “inactive”.
On to `Cc1ccc(O)c([C@H](CCN(C(C)C)C(C)C)c2ccccc2)c1`, for which the results for the activity, negative = cell killing in experiment [1] (setting [3]) and in experiment [1] (setting [5]) were -18% and -1.49%, respectively. Further, the Potency in experiment [1] (tumour line A) was 3.98 µM (active). In addition, the Potency result in experiment [2] is “inactive”.
Turning to `CC(C)=CCOc1ccc(/C=C/C(=O)c2ccc(OCC=C(C)C)cc2OCC(=O)O)cc1`, the activity, negative = cell killing in experiment [1] (setting [3]) is 16%; in experiment [1] (setting [4]), -25.2%; in experiment [1] (setting [5]), -4.09%. For the same molecule, in experiment [2], the Potency was 31.6 µM (active).
On to `O=C1OC(CN2CCOCC2)CN1/N=C/c1ccc([N+](=O)[O-])o1` (configuration not stated), for which the activity, negative = cell killing in experiment [1] (setting [6]) is -25.2%; in experiment [1] (setting [7]), 2.66%; in experiment [1] (setting [8]), -3.22%. The Potency result in experiment [2] was “inactive”.
In the case of `N[C@H](C(=O)O)[C@@H](O)c1ccc(O)c(O)c1`, the activity, negative = cell killing in experiment [1] (setting [3]) is -8.13%; in experiment [1] (setting [4]) it was -33.1%; in experiment [1] (setting [5]) it was -8.89%. Besides, the Potency result in experiment [2] was “inactive”.
Take `CC(C(=O)O)c1cccc(Oc2ccccc2)c1` (configuration not stated): the activity, negative = cell killing was 4.85% in experiment [1] (setting [6]), -4.71% in experiment [1] (setting [7]) and -19.7% in experiment [1] (setting [8]). For the same molecule, the Potency result in experiment [2] was “inactive”.
